Coupling enz: coupling enzyme interference in Giardia aldolase counter-screen; coupling enzyme system counterscreen, AmpLite Red fluorescence; activity change, negative = inhibition, % at 58.2 µM, hits read low; actives 0.67% (n = 290,000); AID 2472; in the data active = activity change below about -30%
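Counterscreen lacking aldolase: glyceraldehyde-3-phosphate coupling-enzyme reagent preincubated 10 min at RT with compound (at 57.5 uM final), then substrate/coupling system with AmpLite Red added; fluorescence read at 525/598 nm after 20 min RT.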
USP1 inh: inhibitors of human USP1/UAF1 deubiquitinase | O94782 | AID 743255 | recombinant USP1/UAF1, Ub-Rhodamine cleavage fluorescence | Potency, µM (top dose mostly 57.1 µM), inactives show at the top dose activity change, negative = inhibition, usual class: inhibitors | actives 0.23% (n = 390,000); also: potency is read from the fitted curve at half-maximal effect; nearly all actives have a fitted effect of over 60% in size
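In this screen, compounds sit with the deubiquitinase complex (1nM) for 15 min at room temperature before Ub-Rho is added at 150nM final. Fluorescence rise is then followed for 6 reads every 60 seconds.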
GALK inh: inhibitors of human galactokinase; P51570; Purified GALK, Kinase-Glo residual ATP luminescence; Potency, µM (series often up to 57.5 µM), for inactives: at the top dose activity change, negative = inhibition, most hits filed as inhibitors; actives 0.007% (n = 270,000); AID 1868; also: potency is read from the fitted curve at half-maximal effect
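Luminescence from leftover ATP (Ultra-Glo luciferase/luciferin) served as read-out after a 1 h room-temperature reaction of 5 nM GALK with 35 uM ATP and 100 uM galactose.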
USP2a block: USP2a (human) protease inhibition; USP2 core, Ub-CHOP2 coupled fluorogenic reporter, 485/531; Potency, µM (titrated, usually from 38.3 µM), for the others: top-dose activity change, negative = inhibition, most hits filed as inhibitors; O75604; actives 0.01% (n = 330,000);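 also: potency is read from the fitted curve at half-maximal effect; plate controls were DMSO wells for no effect and full inhibition by NEM control for full effect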
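USP2 core (10nM final) preincubated 30min RT with compound in 20mM Tris-HCl pH 8.0, 2mM CaCl2, 2mM beta-mercaptoethanol, 0.05% CHAPS; 25nM Ub-CHOP2 plus 25nM reporter substrate added, fluorescence (Ex485/Em531) read after 60min.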
PLK1 PBD block: inhibitors of human PLK1 polo-box domain binding; Plk1 PBD binding of FITC phosphopeptide, fluorescence polarization; AID 720504; actives 2.8% (n = 360,000); Potency, µM, for the others: max response, negative = inhibition, most hits filed as inhibitors; also: potency is read from the fitted curve at half-maximal effect; series mostly up to about 57 µM; nearly all actives have a fitted effect of over 65% in size
Target sequence (P53350 whole entry, looked up, the tested form may be a part): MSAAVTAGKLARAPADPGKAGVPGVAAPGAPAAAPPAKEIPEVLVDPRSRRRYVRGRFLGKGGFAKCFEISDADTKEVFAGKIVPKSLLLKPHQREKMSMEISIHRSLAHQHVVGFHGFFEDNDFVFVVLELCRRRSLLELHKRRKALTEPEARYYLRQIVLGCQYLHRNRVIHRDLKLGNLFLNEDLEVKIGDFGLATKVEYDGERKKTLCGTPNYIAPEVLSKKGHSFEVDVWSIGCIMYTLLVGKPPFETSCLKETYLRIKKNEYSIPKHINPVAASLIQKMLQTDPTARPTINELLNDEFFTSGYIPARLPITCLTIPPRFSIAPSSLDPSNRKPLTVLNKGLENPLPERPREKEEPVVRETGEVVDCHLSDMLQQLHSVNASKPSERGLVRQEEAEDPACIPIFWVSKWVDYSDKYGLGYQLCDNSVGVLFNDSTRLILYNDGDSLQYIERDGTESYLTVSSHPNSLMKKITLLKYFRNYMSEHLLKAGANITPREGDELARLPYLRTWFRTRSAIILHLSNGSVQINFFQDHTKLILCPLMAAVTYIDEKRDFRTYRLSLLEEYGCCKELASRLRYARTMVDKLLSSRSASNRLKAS
VDR inh: inhibitors of human vitamin D receptor. Potency, µM, for inactives: max response, negative = inhibition, most hits filed as inhibitors. AID 504847. VDR-SRC2-3 peptide fluorescence polarization, 2 h. P11473. actives 0.93% (n = 400,000); also: potency is read from the fitted curve at half-maximal effect
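After 23 nl compound addition and a short centrifugation, plates sat for 2 hours at ambient temperature; polarization of fluorescence then indicated loss of VDR binding to peptide SRC2-3.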
An asterisk follows results filed as active. Only some compounds are listed: those with a hit (about 3.2% of all), similar ones and a draw of the others. Unless noted, calls follow the shape of the dose curve; as a rule, active = well fitted curve in the direction sought with a large enough effect; inconclusive = small, poorly fitted or top-dose-only effect, or another doubt; inactive = no such curve, though single readings can be large; an effect the other way counts as inactive or inconclusive. Unless noted, % is scaled to controls: 0 for no effect and ±100 for the full control effect.

CC(C(=O)Nc1ccccc1-c1ccccc1)N(C)Cc1nc2ccccc2c(=O)[nH]1 (stereo unspecified) was read as Coupling enz 0, USP1 inh -1%, GALK inh 0%, USP2a block 4%, PLK1 PBD block 6.7µM* and VDR inh inconclusive.
Screening Cc1ccc(CCNC(=O)C2CCN(S(=O)(=O)c3ccc4c(c3)CCC(=O)N4)CC2)cc1 returned Coupling enz 0, USP1 inh -28%, GALK inh -1%, USP2a block 6%, PLK1 PBD block -4% and VDR inh -18%.
`Cc1ccsc1/C=N/NC(=O)c1nnn(-c2nonc2N)c1-c1ccccc1` gave Coupling enz -7, USP1 inh -13%, GALK inh 5%, USP2a block -1%, PLK1 PBD block -11% and VDR inh 11%.
For CC1CCCC(=C\c2ccccc2)/C1=N/O (stereo unspecified) the results were Coupling enz 2, USP1 inh -15%, GALK inh 2%, USP2a block 4%, PLK1 PBD block 27µM* and VDR inh inconclusive.
`COCCCNCc1cc(C)n(-c2cc(S(=O)(=O)N3CCOCC3)ccc2N2CCCC2)c1C` gave USP1 inh -18%, PLK1 PBD block -14% and VDR inh -25%.
CCN(CC)CCN(C(=O)C1=COCCO1)c1nc2c(OC)ccc(OC)c2s1 was read as Coupling enz -1, USP1 inh -19%, GALK inh -1%, USP2a block 0%, PLK1 PBD block 0% and VDR inh -9%.
Screening O=C(O)COc1ccccc1-c1nc(-c2ccccc2)c(-c2ccccc2)[nH]1 returned Coupling enz -1, USP1 inh -25%, GALK inh 1%, USP2a block -2%, PLK1 PBD block 34µM* and VDR inh -12%.
O=C(c1cc(=O)[nH]c2ccccc12)N1CCN(c2cccc(C(F)(F)F)c2)CC1 was read as Coupling enz 2, USP1 inh -19%, GALK inh 4%, USP2a block 1%, PLK1 PBD block 19µM* and VDR inh inconclusive.
For Cc1ccc(N(CC(=O)N2CCCC2)S(C)(=O)=O)cc1C the results were Coupling enz -4, USP1 inh -7%, GALK inh -6%, USP2a block -1%, PLK1 PBD block -14% and VDR inh -14%.
For CC1=CC(=C(C#N)c2nc3ccccc3s2)C=C(C)N1CC1CCCO1 (stereo unspecified) the results were Coupling enz -11, USP1 inh inconclusive, GALK inh 11%, USP2a block -5%, PLK1 PBD block 27µM* and VDR inh 5%.
Screening CC1(C(=O)NS(=O)(=O)c2ccc(F)cc2F)CCN1C(=O)C1(c2ccc(Cl)cc2)CC1 (stereo unspecified) returned PLK1 PBD block 3%.
O=C(c1ccc(F)cc1)C(CN1CCOCC1)c1ccccc1 (stereo unspecified) was read as Coupling enz 1, USP1 inh -9%, GALK inh 7%, USP2a block 2%, PLK1 PBD block -14% and VDR inh 50µM*.
`CCc1ccc2[nH]c(=O)c(C(c3nnnn3CC3CCCO3)N3CCCc4ccccc43)cc2c1` (stereo unspecified) gave Coupling enz -31*, USP1 inh -17%, GALK inh -3%, USP2a block -1%, PLK1 PBD block -2% and VDR inh -5%.
`Cc1cc2oc(=O)cc(CSc3nnc(-c4cccs4)o3)c2cc1C(C)C` gave Coupling enz 3, USP1 inh -7%, GALK inh -3%, USP2a block -11%, PLK1 PBD block 24µM* and VDR inh -17%.
For FC(F)Oc1ccc(/C=N/n2c(Cc3ccc(Br)cc3)n[nH]c2=S)cc1 the results were Coupling enz -1, USP1 inh -6%, GALK inh -7%, USP2a block -4%, PLK1 PBD block 9.5µM* and VDR inh 79µM*.
Screening Cc1ccc2nc(Cl)c(/C=N/NC(=O)c3ccccc3O)cc2c1 returned Coupling enz 0, USP1 inh -18%, GALK inh 0%, USP2a block 2%, PLK1 PBD block -6% and VDR inh -1%.
Screening O=C1C(=Cc2ccc(Br)o2)C(=O)c2ccccc21 returned Coupling enz 1, USP1 inh -18%, GALK inh -4%, USP2a block -25%, PLK1 PBD block 2.7µM* and VDR inh 1%.
For CC1=NN(c2ccc(C)cc2C)C(=O)C1C(c1ccccc1)C1C(=O)N(c2ccc(C)cc2C)N=C1C (stereo unspecified) the results were Coupling enz -5, USP1 inh inconclusive, GALK inh 2%, USP2a block -2%, PLK1 PBD block 19µM* and VDR inh inconclusive.
For CC(=O)Nc1ccc2cc3ccc(NC(C)=O)cc3nc2c1 the results were Coupling enz -33*, USP1 inh -20%, GALK inh -1%, USP2a block 26%, PLK1 PBD block -26% and VDR inh 0%.
For Cc1csc(NC(=O)CCc2nc3ccccc3s2)n1 the results were Coupling enz -1, USP1 inh -6%, GALK inh -3%, USP2a block 2%, PLK1 PBD block -19% and VDR inh -11%.
Screening O=C(NC1CCCCC1)C(=S)NCCc1ccccc1 returned Coupling enz 0, USP1 inh -25%, GALK inh 0%, USP2a block 4%, PLK1 PBD block 24µM* and VDR inh inconclusive.
For O=C(Nc1ccc(F)cc1)Nc1csc2ccccc12 the results were Coupling enz -9, USP1 inh inconclusive, GALK inh -3%, USP2a block -1%, PLK1 PBD block -1% and VDR inh 16%.
O=C(Nc1ccccc1)C1(c2ccccc2)CC1(Cl)Cl (stereo unspecified) was read as Coupling enz -4, USP1 inh -15%, USP2a block 3%, PLK1 PBD block -2% and VDR inh 1%.
Screening CCOC1=C2[C@@H](CN(S(=O)(=O)c3ccc(C)cc3)[C@H]2c2cccc3ccccc23)[C@H]2C(=O)N(C)C(=O)[C@H]2C1 returned PLK1 PBD block -7%.
`CCn1c(N)c(C(=O)NCc2cccnc2)sc1=S` gave Coupling enz -2, USP1 inh -17%, GALK inh 1%, USP2a block 0%, PLK1 PBD block -27% and VDR inh -5%.

High-throughput results as filed in PubChem.
